# hcDAF12 agonist – H. contortus DAF-12 activation, primary screen; HEK293 hcDAF-12 lit1-tk-luc reporter, luminescence; 0% DMSO, 100% Δ7-dafachronic acid; activation, % at 6.8 µM; actives 1.4% (n = 370,000);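 active = activation above the mean of all tested compounds plus 3 SD, cut at about 5.5% in these data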;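 also: 100% = response to 3 µM Δ7-dafachronic acid high control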
# DAX1 inh-1 – inhibitors of human orphan nuclear receptor DAX1 (NR0B1) | AID 504766 | P51843 | HEK293 Gal4-DAX1 luciferase reporter, luminescence | actives 0.99% (n = 340,000) | inhibition, % at 6.75 µM;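 active = inhibition above the mean over all tested compounds plus 3 SD, cut at about 4.2% in these data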;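 also: 0% = DAX1-transfected cells with DMSO and 100% = empty-vector control cells with DMSO; inhibition shows as a rise in luminescence from relieved DAX1 repression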
# Target sequence (P51843 207-470 limits assumed): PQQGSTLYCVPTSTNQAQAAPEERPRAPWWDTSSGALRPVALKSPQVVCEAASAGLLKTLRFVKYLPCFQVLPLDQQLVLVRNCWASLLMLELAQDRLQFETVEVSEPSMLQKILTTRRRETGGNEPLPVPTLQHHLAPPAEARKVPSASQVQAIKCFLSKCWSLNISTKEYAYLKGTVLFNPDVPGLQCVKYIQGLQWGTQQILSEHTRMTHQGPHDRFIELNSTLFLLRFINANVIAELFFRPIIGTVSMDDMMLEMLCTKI
# ssDAF12 agonist – activates DAF-12 receptor from parasite S. stercoralis; AID 652126; actives 1% (n = 370,000); HEK293 ssDAF-12/GRIP1 lit1-tk-luc reporter, luminescence; % of 3 µM dafachronic acid response; activation, % at 6.8 µM;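 active = activation above the mean over all tested compounds plus 3 SD, cut at about 0.9% in these data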;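 also: 0% = DMSO-only wells and 100% = 3 µM delta7-dafachronic acid wells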
# AHR activator – activates the human aryl hydrocarbon receptor. P35869. AHR-responsive luciferase reporter cells, luminescence. activation, % at 5 µM. actives 2.5% (n = 320,000); in the data active = activation above about 47%;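 also: 0% = vehicle wells and 100% = reference agonist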
# DAX1 inh-2 – inhibitors of DAX1 repression of SF-1 activated StAR promoter. HEK293T StAR-luciferase reporter, SF-1/DAX-1 repression relief. inhibition, % at 6.8 µM. actives 1.1% (n = 370,000);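 active = inhibition above the mean over all tested compounds plus 3 SD, cut at about 3.6% in these data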;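 also: 0% = DAX-1 cells with DMSO and 100% = cells lacking DAX-1 with DMSO; higher inhibition means more luminescence from relief of DAX-1 repression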
# hgDAF12 agonist – agonists of H. glycines DAF-12 nuclear receptor. activation, % at 6.8 µM. AID 687014. actives 1.8% (n = 370,000). HEK293 GAL4-hgDAF12 UAS-luciferase reporter, agonist luminescence; normalized to butyrate control;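 active = activation above a cutoff set at the mean of all screened compounds plus 3 SD, cut at about 10% in these data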;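 also: 0% = DMSO wells and 100% = sodium butyrate wells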
# * hit, by the source's call; / = not tested or not shown. Hits are enriched below; roughly 5.7% of the tested compounds scored in any of these assays.
SMILES,hcDAF12 agonist,DAX1 inh-1,ssDAF12 agonist,AHR activator,DAX1 inh-2,hgDAF12 agonist
N#CC(C#N)=C1SC(=Nc2ccccc2)C(=Nc2ccccc2)N1c1ccccc1,1,4,-1,/,4.5*,7
Cc1ccc(S(=O)(=O)CC(=O)N2CCN(c3ccccc3F)CC2)cc1,-2,1,-1,4,1,-3
c1ccc(CN2CCN(CCCNc3ccc4nnc(-c5ccccc5)n4n3)CC2)cc1,/,-1,/,2,/,/
Cc1ccc(NC(=O)c2cc(-c3cccs3)nc3ccccc23)nc1,-3,-1,-2,19,-1,-2
COc1cc(C(=O)Nc2ccc(C)cn2)c([N+](=O)[O-])cc1OC,-1,0,-1,5,0,4
O=C(O)CCSCCCN1C(=O)c2cccc3cccc(c23)C1=O,1,2,-1,49*,0,-3
COCCNC(=S)N/N=C(\C)c1ccc(-n2ccnc2)cc1,0,0,-1,87*,-2,-3
Clc1ccc(/C=N/Nc2nnc(-c3ncc[nH]3)c3ccccc23)cc1,3,2,0,76*,1,0
O=C1CC(SC2=NCCS2)C(=O)N1c1ccc(Br)cc1 (configuration not stated),-1,0,-1,0,0,1
COc1ccc(-c2nnc(SC)n2C)cc1,0,1,-1,0,1,-1
COc1ccccc1Nc1cc(C(=O)N2CCc3ccccc3C2)c2ccccc2n1,/,/,/,64*,/,/
Cc1ccc(-c2nc3ccccc3[nH]2)cc1NC(=O)c1ccco1,0,1,-1,26,0,4
CCOC(=O)C1(C(=O)OCC)COC(=O)C1CN1Cc2cc3ccccc3nc2C1 (configuration not stated),4,-1,1.0*,/,-1,2
C/C(=N\Nc1ccc2nncn2n1)c1ccc(Br)s1,0,1,-1,78*,0,-1
Cc1ccc(NC(=O)c2cc(NC(=O)c3ccco3)ccc2N2CCOCC2)cc1,-4,-1,-2,27,-1,0
CN(Cc1ccccc1Cl)C(=O)CCNC(=O)c1ccco1,-1,10*,-1,/,2,0
COc1ccc(CC(=O)Nc2ccc(/C(C)=N/NC(=O)c3ccc(OC)cc3OC)cc2)cc1,-2,0,0,/,0,2
COc1cccc(/C=N/n2c(SC)nnc2-c2ccccc2)c1OC,-1,-1,-1,61*,1,0
COC(=O)C1=C(C)N(C(C)C)C(=O)C1(NC(=O)C1CCCCC1)C(F)(F)F (configuration not stated),-2,2,-2,-2,0,1
COc1cccc([C@@H]2Oc3ccc(OC)cc3C(=O)[C@H]2OC(=O)NCc2ccc3c(c2)OCO3)c1,/,/,/,54*,/,/
OC(CNCc1ccccc1)c1ccccc1 (configuration not stated),-1,4.5*,-1,-2,0,4
CCOC(=O)c1nc(-c2ccc(OC)c(OC)c2)no1,-1,0,-1,-1,1,1
CCOc1ccc(-c2ccc(SCC(=O)Nc3nnc(CC)s3)nn2)cc1,2,3,0,2,3.7*,13*
N#Cc1c(SCC(=O)Nc2nc3ccc(Br)cc3s2)sc2c(O)cc(=O)[nH]c12,4,0,0,14,0,0
CCC1COCCS(=O)(=O)N1Cc1ccccc1C (configuration not stated),-1,1,-1,0,0,1
SMILES,hcDAF12 agonist,DAX1 inh-1,ssDAF12 agonist,AHR activator,DAX1 inh-2,hgDAF12 agonist
C=CCNc1nc(-c2sc(NC(=O)CC)nc2C)cs1,-2,1,-1,70*,-1,0
Cc1ccc(NC(=O)CSc2nnc(-c3ccncc3)s2)cc1,-1,0,-1,2,0,1
O=C(Nc1ccon1)c1csc2c1CCCC2,0,-1,-2,8,0,5
COc1ccc(CNc2ccc([N+](=O)[O-])cn2)cc1,0,2,0,8,0,12*
CC(C)[C@H](NC(=O)[C@H](Cc1ccccc1)NC(=O)OC(C)(C)C)C(=O)N1CCC2CCN(S(=O)(=O)c3ccccc3)CC21 (some centres not stated),1,/,-1,/,0,-2
O=C(NNC(=O)c1cccc2ccccc12)c1ccc(Cl)cc1Cl,1,0,0,/,0,0
Cc1ccc(C(=O)N2CCC(C)CC2)cc1C,-1,0,2.2*,4,1,4
CCCCn1nnnc1C(c1cc2ccccc2o1)N1CCN(C/C=C/c2ccccc2)CC1 (configuration not stated),-1,/,-1,/,-1,0
Cc1ncsc1C(=O)N1N=C2/C(=C/c3ccc(N4CCOCC4)cc3)CCCC2C1c1ccc(N2CCOCC2)cc1 (configuration not stated),/,1,/,12,/,/
CC(=O)Nc1ccc(NC(=O)CSc2ncc(C(=O)Nc3ccc(Cl)cc3)c(=O)n2C)cc1,/,1,/,68*,/,/
CSc1ccc(C2CC(=O)Nc3nc(SC)[nH]c(=O)c32)cc1 (configuration not stated),-2,0,-1,5,0,-1
C=CCn1c(COc2ccccc2)nnc1SCc1ccc(C#N)cc1,-1,0,-1,2,-1,0
O=C1/C(=C\c2ccc3c(c2)OCO3)CCC/C1=C/c1ccc2c(c1)OCO2,-1,0,-1,48*,0,0
CCOc1cccc2sc(N(CCN(CC)CC)C(=O)c3ccc(S(=O)(=O)N4CCCCC4)cc3)nc12,0,-1,2.0*,9,0,0
CCOC(=O)C1=C(c2ccccc2)c2ccc(OC)cc2N(S(=O)(=O)C(F)(F)F)C1C(=O)OCC (configuration not stated),-4,-1,-1,/,-2,-1
Cc1nc(SCC(=O)Nc2cc(Cl)ccc2[N+](=O)[O-])nc(C)c1C,-1,1,-1,18,-1,-2
CCC(C)[C@H](NC(=O)N1CCC(C)CC1)C(=O)O (some centres not stated),-1,-1,0,-1,-1,4
CC(C)c1ccccc1-n1c(SCC(=O)N2CCc3ccccc3C2)nc2ccccc2c1=O,-2,-1,-2,-1,-1,-8
Nc1c(Cl)cc(C2=NCCn3c2c2ccc(C(F)(F)F)cc2[n+]3[O-])cc1Cl,4,0,0,54*,0,0
Cc1c(-n2c(O)c(C3=c4ccccc4=NC3=O)sc2=S)c(=O)n(-c2ccccc2)n1C,5.6*,1,-1,20,0,-2
COc1ccc(S(=O)(=O)NCCN2CCOCC2)c2ccccc12,0,1,0,8,0,-1
O=C1CCc2cc(S(=O)(=O)N3CCCC3C(=O)N3CCN(c4ccccc4)CC3)ccc2N1 (configuration not stated),-1,0,-1,1,0,3
Cc1cc(C)n(-c2nc3ccccc3c(=O)n2OCc2ccc(Cl)cc2)n1,1,0,-1,49*,1,1

# From PubChem
